Assay outcomes: PubChem BioAssay, several laboratories
Most compounds without a hit are left out; they make up all but 3.3% or so of the library.
PfG6PD inh: PfG6PD (Plasmodium falciparum) enzyme inhibition. 350,000 tested, 0.78% active. inhibition, % at 20 µM. PfGluPho enzyme, NADPH resazurin-diaphorase fluorescence;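 active means inhibition reaching at least a set limit at 20 µM in the primary screen, cut at about 59% in these data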
PfM18AAP inh: PfM18AAP enzyme inhibition; recombinant PfM18AAP, H-Glu-NHMec fluorogenic cleavage; inhibition, % at 7.35 µM; 290,000 tested, 1.2% active;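 active means inhibition above the campaign mean inhibition over all tested compounds plus 3 SD, cut at about 28% in these data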
MBD2 DNA inh: inhibitors of human MBD2 binding to methylated oligonucleotide | Q9UBB5 | TR-FRET | inhibition, % at 4.4 µM | 370,000 tested, 0.31% active | AID 686964; in the data active means inhibition above about 13%
Target sequence (Q9UBB5 whole entry, looked up): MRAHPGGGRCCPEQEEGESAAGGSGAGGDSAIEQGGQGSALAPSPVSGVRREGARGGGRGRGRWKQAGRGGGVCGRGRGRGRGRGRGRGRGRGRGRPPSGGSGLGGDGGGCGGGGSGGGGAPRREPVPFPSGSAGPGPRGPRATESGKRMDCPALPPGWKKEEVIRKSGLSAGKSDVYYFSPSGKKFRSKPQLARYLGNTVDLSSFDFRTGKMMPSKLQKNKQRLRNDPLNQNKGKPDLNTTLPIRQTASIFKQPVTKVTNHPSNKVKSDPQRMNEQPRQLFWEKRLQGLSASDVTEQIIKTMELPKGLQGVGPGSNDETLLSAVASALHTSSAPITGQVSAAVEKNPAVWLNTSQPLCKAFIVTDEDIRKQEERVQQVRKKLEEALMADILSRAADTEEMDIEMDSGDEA
UHRF1 binding: human UHRF1 methylated DNA binding inhibitors | 370,000 tested, 0.75% active | AID 687016 | UHRF1 binding to methylated oligo, TR-FRET | inhibition, % at 4.4 µM | Q96T88; in the data active means inhibition above about 21%;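 further: UHRF1 SRA domain binding a hemimethylated CpG hairpin DNA probe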
PRMT1 FP inh: blocks human protein arginine methyltransferase 1. recombinant PRMT1, activity-based probe fluorescence polarization. inhibition, % at 2.79 µM. 370,000 tested, 1.3% active. AID 652257;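 active means inhibition above about 21% made by adding two undisclosed values, limit read from the data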
PRMT1 confirm: PRMT1 (human) inhibition, FP confirmation; shares compounds with PRMT1 FP inh; recombinant His-PRMT1, activity-based probe fluorescence polarization; inhibition, % at 2.79 µM; 3,300 tested, 42% active;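 active means mean inhibition across replicates above the hit cutoff derived for the earlier primary screen, cut at about 22% in these data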
Numbers stand for hits.

For CN1Cc2nnn(Cc3ccccc3)c2-c2cc(N3CCCCC3)ccc2S1(=O)=O the results were MBD2 DNA inh inactive, UHRF1 binding inactive and PRMT1 FP inh inactive.
For O=c1c2ccccc2nc(-c2ccccc2)n1/N=C/c1ccc([N+](=O)[O-])cc1 the results were PfG6PD inh inactive, PfM18AAP inh inactive, MBD2 DNA inh inactive, UHRF1 binding inactive and PRMT1 FP inh inactive.
`COc1ccc(CCNC(=O)CSc2ncn[nH]2)cc1` gave PfG6PD inh inactive, PfM18AAP inh inactive, MBD2 DNA inh inactive, UHRF1 binding inactive and PRMT1 FP inh inactive.
Screening FC(F)(F)c1nc2ccccc2nc1N/N=C\c1ccccc1 returned PfG6PD inh inactive, PfM18AAP inh inactive, MBD2 DNA inh inactive, UHRF1 binding inactive, PRMT1 FP inh 25 and PRMT1 confirm inactive.
For Nc1ccc2c3c(cccc13)C(=O)N(c1ccccc1)C2=O the results were PfG6PD inh inactive, PfM18AAP inh inactive, MBD2 DNA inh inactive, UHRF1 binding inactive, PRMT1 FP inh 174.0 and PRMT1 confirm 164.5.
`Cc1ccc(CNS(=O)(=O)c2cc(F)ccc2CN2C(=O)c3cccnc3C2=O)o1` gave PfG6PD inh inactive, PfM18AAP inh inactive, MBD2 DNA inh inactive, UHRF1 binding inactive, PRMT1 FP inh 25 and PRMT1 confirm inactive.
O=C(CSc1nc2ccccc2c(=O)n1CCCN1CCOCC1)Nc1ccccc1OC(F)F was read as PfG6PD inh inactive, MBD2 DNA inh inactive, UHRF1 binding inactive and PRMT1 FP inh inactive.
For Fc1ccc(NC(=S)N2CCSC2c2cccs2)cc1 (stereo not drawn) the results were PfG6PD inh inactive, PfM18AAP inh inactive, MBD2 DNA inh inactive, UHRF1 binding inactive, PRMT1 FP inh 53.2 and PRMT1 confirm inactive.
`CCCCC(Sc1nc(C)c(Cc2ccccc2)c(=O)[nH]1)C(=O)O` (stereo not drawn) gave PfG6PD inh inactive, PfM18AAP inh inactive, MBD2 DNA inh inactive, UHRF1 binding inactive and PRMT1 FP inh inactive.
`O=c1sc(/C=N/Nc2ccccc2)c(Cl)n1Cc1ccccc1` gave PfG6PD inh inactive, PfM18AAP inh inactive, MBD2 DNA inh inactive, UHRF1 binding inactive, PRMT1 FP inh 58.9 and PRMT1 confirm inactive.
Screening COc1cc2oc3cc(C#Cc4ccc(N)cc4)ccc3c(=O)c2cc1OC returned PfG6PD inh inactive, MBD2 DNA inh inactive, UHRF1 binding inactive and PRMT1 FP inh inactive.
`N#CC1=C(N)OC2=C(CC/C2=C\c2ccccc2Cl)C1c1ccccc1Cl` (stereo not drawn) gave PfG6PD inh inactive, PfM18AAP inh inactive, MBD2 DNA inh inactive, UHRF1 binding inactive and PRMT1 FP inh inactive.
`Fc1ccc(-c2n[nH]c(=S)n2N=Cc2cccc(OCc3ccccc3)c2)cc1` gave MBD2 DNA inh inactive, UHRF1 binding inactive and PRMT1 FP inh inactive.
Screening CCNc1nc(NC(C)(C)C)nc(N2CCCC2)n1 returned PfG6PD inh inactive, PfM18AAP inh inactive, MBD2 DNA inh inactive, UHRF1 binding inactive, PRMT1 FP inh 32 and PRMT1 confirm inactive.
`O=C(CN1CCN(c2ccc(F)cc2)CC1)Nc1ccccc1[N+](=O)[O-]` gave PfG6PD inh inactive, PfM18AAP inh inactive, MBD2 DNA inh inactive, UHRF1 binding inactive and PRMT1 FP inh inactive.
Cc1ccccc1C(=O)NNc1ccc(-c2csnn2)cc1 was read as PfG6PD inh inactive, PfM18AAP inh 30, MBD2 DNA inh inactive, UHRF1 binding inactive, PRMT1 FP inh 27 and PRMT1 confirm inactive.
For COc1ccc(NC(=O)CSc2nnc(-c3cccnc3)o2)c(OC)c1 the results were PfG6PD inh inactive, MBD2 DNA inh inactive, UHRF1 binding inactive, PRMT1 FP inh 27.6 and PRMT1 confirm 36.2.
For NS(=O)(=O)c1cccc(NC(=O)CSc2ncnc3ccccc23)c1 the results were PfG6PD inh inactive, PfM18AAP inh inactive, MBD2 DNA inh inactive, UHRF1 binding inactive, PRMT1 FP inh 37.5 and PRMT1 confirm inactive.
C[C@H]1[C@H](NC(=O)c2ccc(C(F)(F)F)cc2)CC[C@@]23CCCN2C(=O)CCC[C@@H]13 was read as MBD2 DNA inh inactive, UHRF1 binding inactive, PRMT1 FP inh 53 and PRMT1 confirm inactive.
Screening Cn1cccc1C(=O)N1CCN(S(=O)(=O)c2ccc([N+](=O)[O-])cc2)CC1 returned MBD2 DNA inh inactive, UHRF1 binding inactive and PRMT1 FP inh inactive.
For COC(=O)COc1ccc2c(c1)O/C(=C\c1ccco1)C2=O the results were PfG6PD inh inactive, PfM18AAP inh inactive, MBD2 DNA inh inactive, UHRF1 binding inactive, PRMT1 FP inh 31 and PRMT1 confirm inactive.
`C=CCc1c(C)nc(-c2ccccc2)nc1Nc1ccc(O)cc1` gave PfG6PD inh inactive, PfM18AAP inh inactive, MBD2 DNA inh inactive, UHRF1 binding inactive and PRMT1 FP inh inactive.
Screening O=C1CN(CC(=O)Nc2cccc(Cl)c2Cl)c2ccccc2N1 returned PfG6PD inh inactive, PfM18AAP inh inactive, MBD2 DNA inh inactive, UHRF1 binding inactive, PRMT1 FP inh 52.3 and PRMT1 confirm 76.1.
Screening COc1cccc(NC(=O)CSc2nc3c(sc4ccccc43)c(=O)n2CCN(C)C)c1 returned PfG6PD inh inactive, PfM18AAP inh inactive, MBD2 DNA inh inactive, UHRF1 binding inactive, PRMT1 FP inh 67.9 and PRMT1 confirm 67.9.
Cc1ccc(-c2cccc(NC(=O)C3C(C(=O)O)[C@@H]4C=C[C@H]3C4)c2)o1 (stereo partly drawn) was read as PfG6PD inh inactive, PfM18AAP inh inactive, MBD2 DNA inh inactive, UHRF1 binding inactive, PRMT1 FP inh 64.8 and PRMT1 confirm inactive.
For CCCOc1ccccc1NC(=O)/C=C/C(N)=O the results were PfG6PD inh inactive, PfM18AAP inh inactive, MBD2 DNA inh inactive, UHRF1 binding inactive, PRMT1 FP inh 59 and PRMT1 confirm 36.
O=C(Cc1ccccc1)NN=C1CCCC1 was read as PfG6PD inh inactive, MBD2 DNA inh inactive, UHRF1 binding inactive and PRMT1 FP inh inactive.
`CN(C)c1ccc2c3c(cccc13)C(=O)N(c1ccccc1)C2=O` gave PfM18AAP inh inactive.
`CSC1=N/C(=C\c2ccc(C)o2)C(=O)S1` gave PfG6PD inh inactive, PfM18AAP inh inactive, MBD2 DNA inh inactive, UHRF1 binding inactive, PRMT1 FP inh 31.2 and PRMT1 confirm inactive.
Screening NC(=O)CC[C@H](NC(=O)c1ccc(F)cc1)C(=O)OCC(=O)NCc1ccc2c(c1)OCO2 returned PfG6PD inh inactive, MBD2 DNA inh inactive, UHRF1 binding inactive and PRMT1 FP inh inactive.
Screening CC(C)(C)[C@@H]1/C(=C/C2CC2)N2C(=O)C[C@@H](c3ccccc3)N=C2N1Cc1ccc2c(c1)OCO2 returned MBD2 DNA inh inactive, UHRF1 binding inactive and PRMT1 FP inh inactive.
Cc1ccc(-c2cc(C(=O)NCC3(N(C)C)CCCCC3)c3ccccc3n2)o1 was read as PfG6PD inh inactive, MBD2 DNA inh inactive, UHRF1 binding inactive and PRMT1 FP inh inactive.
